Bioassay records (PubChem)
The list is not random: actives were taken first. Their share in the collection is about 2.5%.
PG9 binder – binds the HIV-1 gp120 antibody PG9 | 0.43% of 360,000 active | AID 624416 | TR-FRET gp120-PG9 antibody binding | inhibition, % at 6.7 µM; in the data active = inhibition above about 8.5%
Granule exo inh – lytic granule exocytosis inhibition; inhibition, % at 10 µM; TALL-104 LAMP-1 surface exposure, flow cytometry; cells stimulated with thapsigargin and PMA; AID 651702; 0.66% of 360,000 active;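 active = inhibition above about 55%, limit read from the data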
rCAG RNA binder – r(CAG) repeat RNA binding. AID 651821. 1.3% of 370,000 active. inhibition, % at 3 µM. TO-PRO-1 dye displacement fluorescence;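 active = inhibition above the plate cutoff, the mean of all test compounds on that plate plus 3 SD, cut at about 35% in these data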;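 note: 0% = DMSO alone and 100% = 100 µM mitoxantrone as full dye displacement; higher means more dye released from RNA so lower well fluorescence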
ABCB6 inh MLPCN – human ABCB6 transporter inhibition; Q9NP58; K562-ABCB6 porphyrin accumulation, flow cytometry, 1 h; hits give low values; fluorescence ratio to DMSO, % at 10 µM; 0.19% of 360,000 active; AID 602162;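 active = fluorescence ratio to DMSO below 75%, the collection mean minus 3 SD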;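 note: signal is porphyrin accumulated inside mitochondria; 100% equals median channel fluorescence of DMSO control wells; lower ratio means ABCB6 inhibition with less porphyrin fluorescence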
Target sequence (Q9NP58 whole entry, looked up): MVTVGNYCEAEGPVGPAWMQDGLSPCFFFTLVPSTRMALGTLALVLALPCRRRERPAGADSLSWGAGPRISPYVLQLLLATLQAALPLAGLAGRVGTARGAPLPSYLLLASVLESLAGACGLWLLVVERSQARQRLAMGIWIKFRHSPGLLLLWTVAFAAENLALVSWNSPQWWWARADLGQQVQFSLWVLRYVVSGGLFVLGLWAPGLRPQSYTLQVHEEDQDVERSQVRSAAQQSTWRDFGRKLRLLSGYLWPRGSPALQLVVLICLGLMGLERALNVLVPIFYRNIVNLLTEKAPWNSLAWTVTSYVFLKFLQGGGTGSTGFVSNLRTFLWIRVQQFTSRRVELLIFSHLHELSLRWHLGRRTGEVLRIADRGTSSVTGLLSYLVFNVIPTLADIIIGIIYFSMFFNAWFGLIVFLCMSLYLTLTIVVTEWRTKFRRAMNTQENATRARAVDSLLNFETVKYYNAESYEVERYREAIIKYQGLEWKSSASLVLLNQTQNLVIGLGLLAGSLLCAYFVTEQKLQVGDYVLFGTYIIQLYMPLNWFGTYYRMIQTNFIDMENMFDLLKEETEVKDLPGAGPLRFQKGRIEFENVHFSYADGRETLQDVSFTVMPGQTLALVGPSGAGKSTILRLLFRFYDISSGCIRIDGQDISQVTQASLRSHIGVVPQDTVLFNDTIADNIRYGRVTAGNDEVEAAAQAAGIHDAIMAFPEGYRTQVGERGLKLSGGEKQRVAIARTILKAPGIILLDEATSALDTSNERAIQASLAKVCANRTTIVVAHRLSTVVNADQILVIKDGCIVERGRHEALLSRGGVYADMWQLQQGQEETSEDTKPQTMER
Granule exo CP1 – blocks lytic granule exocytosis. shares compounds with Granule exo inh. TALL-104 cells, LAMP-1 externalization, flow cytometry; stimulated with PMA plus thapsigargin. inhibition, % at 10 µM. 11% of 1,500 active. AID 651954; in the data active = inhibition above about 60%;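 note: 0% = stimulated vehicle wells and 100% = unstimulated wells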
An asterisk follows results filed as active; . = not tested or not shown.

SMILES | PG9 binder | Granule exo inh | rCAG RNA binder | ABCB6 inh MLPCN | Granule exo CP1
CCOC(=O)Cc1csc(-n2sc3ccccc3c2=O)n1 | -2 | 78* | 20 | 103 | 36
c1ccc(-c2nc(NC3CCCC3)c3ccccc3n2)cc1 | -3 | 57* | 7 | 100 | -5
CC1CCc2c(sc(NC(=O)c3ccccc3C(=O)O)c2C#N)C1 (configuration not stated) | -2 | 0 | -1 | 99 | .
COC(=O)C1=C(C)N(Cc2cccc(C(F)(F)F)c2)C(=NCC2CC2)NC1c1ccc(F)cc1 (configuration not stated) | 0 | . | 8 | . | .
CC(=O)Nc1ccc(NC(=O)C/C(C)=N/NC(=O)COc2cc(C)c(Br)cc2Br)cc1 | -1 | -4 | 8 | 98 | .
CCC(C(=O)Nc1ccccc1N1CCCC1)c1cccc(Cl)c1 (configuration not stated) | . | . | 0 | . | .
COc1cccc(-c2cc(CC3(O)CCN(CCCc4ccccc4)CC3)on2)c1 | . | 63* | . | 95 | -11
O=C(O)c1ccc(-c2noc(-c3ccccc3F)n2)cc1 | 2 | 97* | 4 | 98 | -12
CCCS(=O)(=O)NC(=O)C1(C)CCN(C(=O)COc2ccc(Cl)cc2Cl)C1 (configuration not stated) | 1 | 61* | 8 | 105 | -3
CC1=NN(C(=S)Nc2ccccc2)C(c2ccccc2)C1 (configuration not stated) | 0 | 0 | -1 | 99 | .
CSc1ccc2c(c1)C(N1CCN(C)CC1)Cc1ccc(F)cc1S2 (configuration not stated) | -3 | 69* | -1 | 101 | 39
O=C(Cc1cccc(C(F)(F)F)c1)Nc1cc(S(=O)(=O)N2CCOCC2)ccc1N1CCCC1 | 0 | -2 | 2 | 100 | .
CCN(CC)c1ccc(/C=N/NC(=O)Nc2ccccc2)cc1 | -5 | -6 | -1 | 95 | .
CCc1nc2ccc(C(=O)Nc3cc(-c4ccccc4)ccc3OC)cn2c1N(CCN(C)C)CC1CC1 | 0 | 60* | 2 | 95 | 49
COc1ccc(CN2C(C(=O)NCC(C)C)CSCCS2(=O)=O)cc1 (configuration not stated) | . | . | -2 | . | .
CCc1cccc(C)c1NC(=O)c1cccc(N(C)C)c1 | -1 | 70* | 4 | 99 | -13
OC(CCN1CCC2CCC(C2)C1)c1ccc(Br)cc1 (configuration not stated) | 0 | 59* | -2 | 96 | -5
Cc1ccc(/C=C2/NC(=O)N(Cc3ccccc3)C2=O)o1 | -1 | 58* | 11 | 213 | -9
COc1ccccc1C(=O)Nc1c(C(=O)N(CCN(C)C)Cc2ccco2)oc2ccccc12 | -1 | 66* | -2 | 102 | 2
Cc1c(OCc2nn[nH]n2)ccc2c(-c3ccccc3)cc(=O)oc12 | 1 | -1 | 24 | 93 | .
OCCC1CN(CCCc2ccccc2)CCN1CCc1ccccc1 (configuration not stated) | 0 | 61* | -5 | 102 | -4
COC(=O)C1=C(C)N(Cc2ccccc2C(F)(F)F)C(=NCc2ccc(C(F)(F)F)cc2)NC1c1ccccc1 (configuration not stated) | -1 | . | 2 | . | .
CCOC(=O)c1c2c(n(Cc3ccccc3)c1C)C(=O)C(=O)c1ccccc1-2 | -3 | 99* | 7 | 95 | 50
c1cc2c(cc1C1CCCCC1)c1c3n2CCCNC3CCC1 (configuration not stated) | 0 | 77* | 10 | 108 | 7
COc1ccc(OCC(=O)Nc2cc(S(=O)(=O)N3CCCCC3)ccc2OC)cc1 | 2 | 2 | -2 | 99 | .
SMILES | PG9 binder | Granule exo inh | rCAG RNA binder | ABCB6 inh MLPCN | Granule exo CP1
CCCC(C)NC(=O)c1cc(C(=O)OC)cc([N+](=O)[O-])c1 (configuration not stated) | 1 | -3 | -4 | 99 | .
CN(C)CCCN(C(=O)CCSc1ccccc1)c1nc2cc3c(cc2s1)OCO3 | 0 | 60* | 4 | 92 | 70*
Cc1ccc2sc(N(CCCN(C)C)C(=O)CCS(=O)(=O)c3ccccc3)nc2c1C | 1 | 84* | 2 | 104 | 54
O=C1C(=O)N(Cc2cccs2)c2ccccc21 | -4 | 62* | 1 | 99 | -2
COc1ccc(NC(=O)N(C2CCCCC2)C2CCN(C(C)C)CC2)c(OC)c1 | 0 | 70* | -1 | 97 | -12
CCc1nc(N)c(C#N)c(-c2ccc(O)c(OC)c2)c1C | 2 | 2 | -4 | 96 | .
O=C(NCCc1ccccc1Cl)[C@@H]1CCCN1C(=O)[C@@H](NC(=O)N1CCOCC1)C1CCCCC1 | 0 | . | -2 | . | .
O=c1ccc2cc(S(=O)(=O)N3CCN(c4ccccc4F)CC3)ccc2o1 | 1 | -1 | 0 | 99 | .
Cc1ccc(NC(=O)CSc2nnc(-c3ccoc3C)n2CCCN(C)C)cc1Cl | 0 | 63* | -6 | 99 | -5
COc1ccccc1CNc1nc(NCc2ccc(C(C)C)cc2)c2sccc2n1 | 1 | 62* | 4 | 102 | 85*
Cc1cc(NC(=O)c2ccc(C#N)cc2)on1 | -1 | 2 | 1 | 106 | .
COc1ccc(Nc2nc(N3CCN(S(=O)(=O)N(C)C)CC3)nc3ccccc23)cc1 | 0 | 81* | -5 | 96 | -4
COc1ccc(S(=O)(=O)N2CCOCC2)cc1NC(=O)CCCOc1ccc(C(C)=O)cc1 | 0 | 1 | 4 | 95 | .
O=C(N[C@H](C(=O)N1CCC[C@H]1C(=O)NCc1ccccc1)c1ccccc1)C1CCCC1 | 0 | . | 0 | . | .
CSc1ccccc1NC(=O)CN(C)C(=O)CCc1c[nH]c2ccccc12 | 1 | 62* | 0 | 104 | -15
Cc1ccc(/C=N/NC(=O)CSc2nc3ccccc3n2Cc2ccc(Cl)cc2)o1 | -2 | 1 | 5 | 97 | .
CN(C)S(=O)(=O)c1cccc(NC(=O)c2ccccc2OCc2ccc(F)cc2)c1 | -1 | 102* | 6 | 97 | -10
COc1ccccc1CC(=O)NC1CCCc2ccccc21 (configuration not stated) | -2 | 0 | 2 | 111 | .
NC(=O)CC(NC(=O)Cc1cccc2ccccc12)c1ccc(N2CCC(Cc3ccccc3)CC2)c([N+](=O)[O-])c1 (configuration not stated) | 0 | 60* | 8 | 96 | -10
CC(C)(C)S(=O)N1Cc2cc(C(=O)N[C@@H]3CCN(Cc4ccccc4)C3)nc(-c3cccc(-c4cc5ccccc5o4)c3)c2[C@@H]1CCO (some centres not stated) | -1 | 63* | 13 | 91 | 19
O=C(Nc1ccc(F)cc1)c1cccnc1N1CCCCC1 | 0 | -5 | -7 | 103 | .
CC(=O)OCC(=O)N1CCN(C(=O)C(=O)c2cccc(C(F)(F)F)c2)CC1 | 1 | . | 0 | . | .
O=[N+]([O-])c1cccc(C2Nc3ccccc3CO2)c1 (configuration not stated) | 1 | 2 | 2 | 98 | .
O=C(CNc1nnnn1-c1ccccc1)N1CCCC1 | . | . | -1 | . | .
